The whole screen tested about 5,500 compounds, of which about 2,000 (36%) were called active. About 18% were inconclusive and are not listed. Cut-off read from the data, not from the text of the source: active = normalized growth mostly below about 0.91 (no sharp cut-off); inconclusive = no clear call, values can overlap the other calls; inactive = mostly above about 0.92. The list shows a part of the results.
Assay: chemical genetic growth profiling, strain panel (AID 1159580);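 note: tested at 20 µM; growth read once vehicle control cultures reached saturation at 30 °C; 1 = growth at the plate median or of vehicle wells; lower values mean less growth of the strain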
Details: growth OD

Measured: normalized growth

COC(=O)C[C@H]1C(C)(C)C(=O)[C@@H]2CC3=C(CC[C@]4(C)C3=CC(=O)O[C@H]4c3ccoc3)[C@@]1(C)C2=O
inactive: S. cerevisiae deletion strains, locus YJL168C, strain set2, active compounds read low 1.02 | S. cerevisiae deletion strains, locus YJL187C, strain SWE1 (second series), active compounds read low 1.01 | S. cerevisiae deletion strains, locus YJL187C, strain SWE1, active compounds read low 0.993 | S. cerevisiae deletion strains, locus YJR066W, strain TOR1, active compounds read low 0.928 | S. cerevisiae deletion strains, locus YKL009W, strain mrt4, active compounds read low 1.01 | S. cerevisiae deletion strains, locus YKL068W, active compounds read low 1.01 | S. cerevisiae deletion strains, locus YKL085W, strain MDH1 (second series), active compounds read low 1.01 | S. cerevisiae deletion strains, locus YKL085W, strain MDH1, active compounds read low 1.01 | S. cerevisiae deletion strains, locus YKL160W, strain elf1, active compounds read low 0.995 | S. cerevisiae deletion strains, locus YKR001C, strain vps1, active compounds read low 1.01 | S. cerevisiae deletion strains, locus YKR026C, strain gcn3, active compounds read low 0.975 | S. cerevisiae deletion strains, locus YKR091W, strain srl3, active compounds read low 0.984 | S. cerevisiae deletion strains, locus YLL001W, strain dnm1, active compounds read low 1 | S. cerevisiae deletion strains, locus YLL026W, active compounds read low 0.982 | S. cerevisiae deletion strains, locus YLL041C, strain sdh2, active compounds read low 0.972 | S. cerevisiae deletion strains, locus YLR027C, strain aat2, active compounds read low 0.984 | S. cerevisiae deletion strains, locus YLR039C, strain RIC1, active compounds read low 1.03 | S. cerevisiae deletion strains, locus YLR058C, strain SHM2, active compounds read low 1.01 | S. cerevisiae deletion strains, locus YLR102C, strain apc9, active compounds read low 1.02 | S. cerevisiae deletion strains, locus YLR113W, strain HOG1, active compounds read low 1.02 | S. cerevisiae deletion strains, locus YLR221C, strain rsa3, active compounds read low 0.958 | S. cerevisiae deletion strains, locus YLR258W, strain gsy2, active compounds read low 0.961 | S. cerevisiae deletion strains, locus YLR262C, strain YPT6 (second series), active compounds read low 1.04 | S. cerevisiae deletion strains, locus YLR262C, strain YPT6, active compounds read low 1.09 | S. cerevisiae deletion strains, locus YLR268W, strain sec22, active compounds read low 1.01 | S. cerevisiae deletion strains, locus YLR320W, strain mms22, active compounds read low 0.963 | S. cerevisiae deletion strains, locus YLR342W, strain FKS1, active compounds read low 0.963 | S. cerevisiae deletion strains, locus YLR357W, strain rsc2, active compounds read low 0.963 | S. cerevisiae deletion strains, locus YLR370C, strain arc18, active compounds read low 0.956 | S. cerevisiae deletion strains, locus YLR371W, strain rom2, active compounds read low 1.02 | S. cerevisiae deletion strains, locus YLR384C, strain iki3, active compounds read low 0.968 | S. cerevisiae deletion strains, locus YLR418C, strain cdc73, active compounds read low 1.03 | S. cerevisiae deletion strains, locus YML016C, strain PPZ1, active compounds read low 1.05 | S. cerevisiae deletion strains, locus YML032C, strain rad52, active compounds read low 1.01 | S. cerevisiae deletion strains, locus YML120C, strain ndi1, active compounds read low 0.976 | S. cerevisiae deletion strains, locus YML124C, strain tub3, active compounds read low 1.01 | S. cerevisiae deletion strains, locus YMR058W, strain fet3, active compounds read low 0.993 | S. cerevisiae deletion strains, locus YMR078C, strain ctf18, active compounds read low 1.03 | S. cerevisiae deletion strains, locus YMR125W, strain sto1, active compounds read low 0.975 | S. cerevisiae deletion strains, locus YMR129W, active compounds read low 0.988 | S. cerevisiae deletion strains, locus YMR205C, strain PFK2, active compounds read low 0.997 | S. cerevisiae deletion strains, locus YMR223W, strain ubp8, active compounds read low 1.01 | S. cerevisiae deletion strains, locus YMR231W, strain pep5, active compounds read low 0.953 | S. cerevisiae deletion strains, locus YMR307W, strain GAS1, active compounds read low 1.03 | S. cerevisiae deletion strains, locus YNL067W, strain RPL9B, active compounds read low 1.01 | S. cerevisiae deletion strains, locus YNL071W, strain lat1, active compounds read low 0.972 | S. cerevisiae deletion strains, locus YNL183C, strain NPR1, active compounds read low 0.942 | S. cerevisiae deletion strains, locus YNL209W, strain ssb2, active compounds read low 0.984 | S. cerevisiae deletion strains, locus YNL233W, strain BNI4, active compounds read low 0.984 | S. cerevisiae deletion strains, locus YNL248C, strain rpa49, active compounds read low 0.977 | S. cerevisiae deletion strains, locus YNL250W, strain rad50, active compounds read low 1.02 | S. cerevisiae deletion strains, locus YNL271C, strain bni1, active compounds read low 1.01 | S. cerevisiae deletion strains, locus YNL298W, strain CLA4, active compounds read low 1.02 | S. cerevisiae deletion strains, locus YNL307C, strain MCK1, active compounds read low 1.02 | S. cerevisiae deletion strains, locus YNL322C, strain KRE1 (second series), active compounds read low 0.966 | S. cerevisiae deletion strains, locus YNR049C, strain mso1, active compounds read low 0.975 | S. cerevisiae deletion strains, locus YNR052C, strain pop2, active compounds read low 1.03 | S. cerevisiae deletion strains, locus YOL012C, strain htz1 1.95 | S. cerevisiae deletion strains, locus YOL147C, strain pex11, active compounds read low 1.01 | S. cerevisiae deletion strains, locus YOR001W, strain rrp6, active compounds read low 0.946 | S. cerevisiae deletion strains, locus YOR061W, strain CKA2, active compounds read low 1 | S. cerevisiae deletion strains, locus YOR069W, strain VPS5, active compounds read low 1 | S. cerevisiae deletion strains, locus YOR070C, strain gyp1, active compounds read low 0.979 | S. cerevisiae deletion strains, locus YOR080W, strain dia2, active compounds read low 0.966 | S. cerevisiae deletion strains, locus YOR083W, strain WHI5, active compounds read low 1.01 | S. cerevisiae deletion strains, locus YOR106W, strain vam3, active compounds read low 0.974 | S. cerevisiae deletion strains, locus YOR136W, strain idh2, active compounds read low 1.01 | S. cerevisiae deletion strains, locus YOR144C, strain elg1, active compounds read low 1 | S. cerevisiae deletion strains, locus YOR184W, strain ser1, active compounds read low 1 | S. cerevisiae deletion strains, locus YOR231W, strain MKK1, active compounds read low 0.99 | S. cerevisiae deletion strains, locus YOR265W, strain rbl2, active compounds read low 0.972 | S. cerevisiae deletion strains, locus YOR270C, strain vph1, active compounds read low 0.963 | S. cerevisiae deletion strains, locus YOR290C, strain snf2, active compounds read low 0.992 | S. cerevisiae deletion strains, locus YOR316C, strain cot1, active compounds read low 1 | S. cerevisiae deletion strains, locus YPL051W, strain arl3, active compounds read low 1 | S. cerevisiae deletion strains, locus YPL078C, strain atp4, active compounds read low 0.996 | S. cerevisiae deletion strains, locus YPL106C, strain sse1, active compounds read low 0.952 | S. cerevisiae deletion strains, locus YPL240C, strain hsp82, active compounds read low 0.978 | S. cerevisiae deletion strains, locus YPL256C, strain CLN2, active compounds read low 0.961 | S. cerevisiae deletion strains, locus YPR119W, strain clb2, active compounds read low 1.01 | S. cerevisiae deletion strains, locus YPR141C, strain kar3, active compounds read low 1.02 | S. cerevisiae deletion strains, locus YPR163C, strain tif3, active compounds read low 1 | S. cerevisiae deletion strains, locus YPR167C, strain met16, active compounds read low 1.02 | S. cerevisiae deletion strains, strain wtn01, active compounds read low 1 | S. cerevisiae strains, strain wild type, active compounds read low 0.992
